About 2,600 (16%) of roughly 16,000 compounds were called active. Inconclusive results (about 20%) are left out. The sample as a whole holds a higher share of actives than the screen did. Values without a mark were called inactive. Calls follow the shape of the dose curve; as a rule, active = well fitted curve in the direction sought with a large enough effect; inconclusive = small, poorly fitted or top-dose-only effect, or effect the other way; inactive = no such curve, though single readings can be large or run the other way.
% is scaled to controls: 0 for no effect and ±100 for the full control effect.

In the assay the target is Cytochrome P450 2D6 (Homo sapiens) (UniProt P10635). Briefly: Cytochrome panel assay with activity outcomes. Particulars: recombinant CYP, pro-luciferin dealkylation, luminescence, p450-cyp2d6; series mostly up to 57.1 µM.
Cytochrome P450 2D6 (Homo sapiens), sequence (P10635 whole entry, looked up): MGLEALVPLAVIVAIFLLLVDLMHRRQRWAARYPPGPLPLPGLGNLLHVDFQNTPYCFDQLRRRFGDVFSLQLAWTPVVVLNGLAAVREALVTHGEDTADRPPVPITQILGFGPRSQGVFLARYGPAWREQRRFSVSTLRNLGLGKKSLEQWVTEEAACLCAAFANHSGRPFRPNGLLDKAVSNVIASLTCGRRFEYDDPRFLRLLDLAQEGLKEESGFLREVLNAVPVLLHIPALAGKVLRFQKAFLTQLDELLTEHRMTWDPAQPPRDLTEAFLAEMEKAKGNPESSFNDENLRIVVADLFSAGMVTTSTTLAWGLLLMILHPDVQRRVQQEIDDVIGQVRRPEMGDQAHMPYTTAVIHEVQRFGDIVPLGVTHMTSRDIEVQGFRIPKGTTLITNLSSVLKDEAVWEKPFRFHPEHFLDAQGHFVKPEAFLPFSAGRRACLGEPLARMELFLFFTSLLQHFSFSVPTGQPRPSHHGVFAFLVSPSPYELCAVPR
The term AC50 denotes the concentration giving half of the maximal activity seen. As to `CCOC(=O)c1ncn2c1[C@H]1CCCN1C(=O)c1cc(OC)ccc1-2`, the AC50 result is “inactive”.

With `O=C1/C(=C\c2ccccc2)C[C@@]2(O)[C@H]3Cc4ccc(O)c5c4[C@@]2(CCN3CC2CC2)[C@@H]1O5`, the AC50 result was “inactive”.

In the case of `Cc1ccc2c(c1)N(CCC(=O)N1CCC3(CC1)OCCO3)C(=O)C(C)O2` (stereo not given), the AC50 result was “inactive”.

Take `C[C@@]12CC[C@H](O)C[C@@H]1CC[C@H]1[C@@H]2C[C@@H](O)[C@]2(C)[C@@H](C3=CC(=O)OC3)CC[C@]12O`: the activity, negative = inhibition is -7.6% [at 25.6 µM].

`CCN(CC)c1ncnc2c1ncn2[C@@H]1O[C@@H](COP(=O)(O)OP(=O)(O)C(Br)(Br)P(=O)(O)O)[C@H](O)[C@H]1O`: the AC50 is 0.631 µM (active).

Turning to `O=C(Oc1ccccc1)N1CCC2(CC1)CN(C(c1ccccc1)c1ccccc1)C2`, the concentration at half-maximal activity (AC50) was 7.94 µM (active).

As for `Fc1ccc(CCNCc2ccc(Cl)c(Cl)c2)cc1`, the half-maximal activity concentration (AC50) was 0.398 µM (active).

Take `Cc1ncc([N+](=O)[O-])n1CCN=[N+]=[N-]`: the activity, negative = inhibition is 0.431% [at 11.4 µM].

As for `CCSCC[C@H](N)C(=O)O`, the activity, negative = inhibition is 2.98% [at 11.4 µM].

As for `COc1ccc(C2SCC(=O)Nc3c2c(C)nn3-c2ccccc2)cc1OC` (stereo not given), the AC50 result is “inactive”.

For the compound `N[C@@H]1C=CC=C(C(=O)O)C1`, the AC50 result was “inactive”.

Take `C[N+]1(C)[C@@H]2CC[C@H]1CC(OC(=O)[C@@H](CO)c1ccccc1)C2` (stereo not given in full): the AC50 result was “inactive”.

For `O[Si@](CCCN1CCCCC1)(c1ccc(F)cc1)C1CCCCC1`, the half-maximal activity concentration (AC50) was 0.501 µM (active).

Consider `CC(C)(c1ccc(OC[C@@H]2CO2)cc1)c1ccc(OC[C@H]2CO2)cc1`, for which the AC50 entry is “inactive”.

Turning to `O=c1c(O)c(-c2ccc(O)c(O)c2)oc2cc(O)cc(O)c12`, the AC50 result was “inactive”.

As for `Nc1nc(N)c(N=Nc2ccc([As](=O)(O)O)c(O)c2)c(N)n1`, the activity, negative = inhibition is 12.7% [at 11.4 µM].

For the compound `NS(=O)(=O)c1cc([C@@]2(O)NC(=O)c3ccccc32)ccc1Cl`, the AC50 entry is “inactive”.

Turning to `O=C1NCN(c2ccccc2)C12CCN(CCCOc1ccc(F)cc1)CC2`, the concentration at half-maximal activity (AC50) is 0.158 µM (active).

As to `NC[C@@H](CC(=O)O)c1ccc(Cl)cc1`, the AC50 entry is “inactive”.

For the compound `C[C@@]12CC[C@H]3[C@@H](CC[C@@H]4C[C@H]5S[C@H]5C[C@]43C)[C@H]1CC[C@H]2O`, the AC50 result was “inactive”.

Take `C=CCN1CC[C@@]23c4c5ccc(O)c4O[C@H]2/C(=N\N=C2/CC[C@@]4(O)[C@H]6Cc7ccc(O)c8c7[C@@]4(CCN6CC=C)[C@@H]2O8)CC[C@]3(O)[C@@H]1C5`: the AC50 result is “inactive”.

On to `NCCP(=O)(O)O`, for which the activity, negative = inhibition was 19.4% [at 11.4 µM].

For the compound `CC(=O)OCC(=O)[C@@H]1CC[C@H]2[C@H]3CC[C@H]4C[C@@H](O)CC[C@]4(C)[C@@H]3C(=O)C[C@@]12C`, the AC50 result is “inactive”.

As to `CC[C@H](Oc1ccc(Cl)cc1)C(=O)OC1C[C@H]2CC[C@@H](C1)N2C` (stereo not given in full), the half-maximal activity concentration (AC50) was 0.00631 µM (active).

Take `C/C(=C\c1ccc(N(C)C)cc1)[N+](=O)[O-]`: the AC50 entry was “inactive”.

For `CC(=NCCN1CCOCC1)c1c(O)n(Cc2ccccc2)c(=O)[nH]c1=O`, the AC50 result is “inactive”.

Consider `C[N+]1([O-])[C@@H]2CC(OC(=O)[C@@H](CO)c3ccccc3)C[C@@H]1[C@H]1O[C@H]12` (stereo not given in full), for which the AC50 result was “inactive”.

`CN1C2CCC1/C(=C\c1ccccc1)C(=O)/C2=C\c1ccccc1`: the AC50 was 0.158 µM (active).

`c1csc(CN2CCCC3(CCNCC3)C2)n1`: the AC50 result is “inactive”.

Turning to `CCN1C[C@@]2(COC)[C@H]3[C@@H](OC)[C@H]4C1[C@@]3([C@H](OC)C[C@@H]2O)[C@H]1C[C@@]2(O)[C@@H](OC(=O)c3ccccc3)[C@@H]1[C@@]4(OC(C)=O)[C@H](O)[C@@H]2OC`, the activity, negative = inhibition was -3.27% [at 25.6 µM].

For the compound `NC(=O)COc1c(F)cc(SCCNS(=O)(=O)c2ccccc2)cc1F`, the AC50 result is “inactive”.

`O=C(Nc1ccc(Cl)cc1C(=O)c1ccccc1Cl)c1ccco1`: the AC50 result was “inactive”.

Consider `COc1cc2c(c(OC)c1OC)-c1ccc(O)c(=O)cc1[C@H](N)CC2`, for which the activity, negative = inhibition was 3.59% [at 25.6 µM].

With `Cc1ccccc1OCCN=Cc1c(O)n(C)c(=O)n(C)c1=O`, the AC50 result was “inactive”.

For `COc1cc2c(cc1OC)[C@@H]1C(=O)c3ccc4c(c3O[C@@H]1CO2)C=CC(C)(C)O4`, the AC50 is 0.0631 µM (active).

As to `C[C@@]12CC(=O)[C@H]3[C@@H](CCC4=CC(=O)CC[C@]43C)[C@H]1CCC2=O`, the activity, negative = inhibition is 2.29% [at 25.6 µM].

`CCCN[C@@H]1CCc2c(OC)cccc2[C@@H]1C`: the concentration at half-maximal activity (AC50) was 0.251 µM (active).

`O=C(C[C@H](c1ccccc1)c1c(O)c2ccccc2oc1=O)c1ccccc1`: the activity, negative = inhibition was 12.6% [at 11.4 µM].

Consider `CCn1cc(C(=O)O)c(=O)c2cc3c(cc21)OCO3`, for which the AC50 result is “inactive”.

Turning to `Clc1ccc([C@@H](OCCN2CCCCC2)c2ccccc2)cc1`, the AC50 is 0.0158 µM (active).

`COCCCNC(=S)NC1CC2CCCC(C1)N2Cc1cccs1` (stereo not given): the AC50 was 0.891 µM (active).

Consider `CC(C)N(CC[C@@](C(N)=O)(c1ccccc1)c1ccccn1)C(C)C`, for which the AC50 entry is “inactive”.

`O=C(O)Cc1ccc([N+](=O)[O-])cc1[N+](=O)[O-]`: the activity, negative = inhibition was 5.45% [at 11.4 µM].

In the case of `COc1cc2c(cc1O)[C@H]1Cc3ccc(OC)c(O)c3CN1CC2`, the AC50 is 0.0316 µM (active).

Regarding `CN1C(=O)COc2c(C(=O)N[C@@H]3CN4CCC3CC4)cc(Cl)cc21`, the AC50 result is “inactive”.

`CC(C)(C)c1cc(C=C(C#N)C#N)cc(C(C)(C)C)c1O`: the AC50 result was “inactive”.

`CCCN1CCC[C@H](c2cccc(O)c2)C1`: the AC50 result was “inactive”.

`C=C1C/C(=C\C)C(=O)O[C@@H]2CCN3CC=C(COC(=O)[C@@]1(C)O)[C@H]23`: the AC50 result was “inactive”.

In the case of `C1CCc2nnnn2CC1`, the AC50 entry is “inactive”.

Take `Clc1cncc(N2CCNCC2)n1`: the AC50 result was “inactive”.

Take `NS(=O)(=O)c1ccc(-c2ccc([As](=O)(O)O)cc2)cc1`: the activity, negative = inhibition was 16.2% [at 11.4 µM].

In the case of `COc1ccc2c3c([nH]c2c1)C(C)=NCC3`, the AC50 is 3.98 µM (active).

Regarding `COc1cc2c3cc1Oc1c(O)c(OC)cc4c1[C@@H](Cc1ccc(cc1)Oc1cc(ccc1O)C[C@H]3N(C)CC2)N(C)CC4`, the activity, negative = inhibition was 0.972% [at 11.4 µM].

With `C[C@]1(O)CC[C@H]2[C@@H]3[C@@H](O)CC4=CC(=O)CC[C@@]4(C)[C@H]3CC[C@]21C`, the activity, negative = inhibition was 10.5% [at 11.4 µM].

For the compound `O=C(c1cc(-c2ccccc2)nc2ccccc12)N1CCC2(CC1)OCCO2`, the AC50 result is “inactive”.

Take `CN(CCc1ccc(Cl)c(Cl)c1)[C@H]1CCCC[C@H]1N1CCCC1`: the AC50 is 0.00631 µM (active).

Turning to `Cc1ccc2cc3cc(C(=O)N4CCC5(CC4)OCCO5)oc3nc2c1`, the AC50 result is “inactive”.

On to `C[C@@H]1Cc2cc3c(cc2C(c2ccc(N)cc2)=NN1)OCO3`, for which the concentration at half-maximal activity (AC50) was 31.6 µM (active).

On to `C[C@H](Br)C(=O)N[C@H](CO)C(=O)O`, for which the activity, negative = inhibition is 5.11% [at 11.4 µM].

Take `C=C(C)[C@H]1CN[C@H](C(=O)O)[C@@H]1CC(=O)O`: the AC50 result is “inactive”.

With `COc1ccc2[nH]cc(C3=CCNCC3)c2c1`, the AC50 entry is “inactive”.

Consider `Clc1cnc(Oc2ccc(Oc3ncc(Cl)cc3Cl)cc2)c(Cl)c1`, for which the AC50 result is “inactive”.

In the case of `C=C1CC[C@H](O)C/C1=C/C=C1\CCC[C@]2(C)[C@H]1CC[C@H]2[C@@H](C)CCCC(C)C`, the AC50 entry is “inactive”.

Regarding `COc1ccc(C(=O)NC2CC3CCCC(C2)N3CC(C)C)cc1OC` (stereo not given), the half-maximal activity concentration (AC50) is 4.47 µM (active).

As for `NC[C@H](O)c1ccc(O)cc1`, the AC50 result was “inactive”.

Consider `CCNC(=S)NC1CC2CCCC(C1)N2Cc1ccco1` (stereo not given), for which the AC50 is 2 µM (active).

Regarding `CC(C)[C@@H]1CN[C@H](C(=O)O)[C@@H]1CC(=O)O`, the AC50 entry was “inactive”.

In the case of `CN(C)[C@H]1C(=O)C(C(N)=O)=C(O)[C@]2(O)C(=O)C3=C(O)c4c(O)cccc4[C@@](C)(O)[C@H]3C[C@@H]12`, the activity, negative = inhibition was 13.9% [at 25.6 µM].

`COc1cc(C[C@H](C)N)c(OC)cc1I`: the AC50 is 25.1 µM (active).

For `CCN(CC)CC#CCOC(=O)[C@@](O)(c1ccccc1)C1CCCCC1`, the AC50 is 10 µM (active).

`CCCn1c(=O)c2[nH]c(C3CCCC3)nc2n(CCCOC(=O)c2ccc(S(=O)(=O)F)cc2)c1=O`: the AC50 result is “inactive”.

For the compound `C[C@@]12CC[C@H]3[C@@H](CCC4=C(O)C(=O)CC[C@]43C)[C@H]1CCC2=O`, the AC50 result was “inactive”.

Consider `O=c1cccc2n1CC1CNC[C@H]2C1`, for which the AC50 result is “inactive”.

For the compound `CN(C)CCN(C)CCc1ccc(Cl)c(Cl)c1`, the AC50 entry was “inactive”.

`O=C(Oc1ccccc1)N1CCC2(CCCN(Cc3nccs3)C2)CC1`: the AC50 is 5.01 µM (active).

Regarding `CN1[C@@H]2CC[C@H]1CC(O)C2` (stereo not given in full), the activity, negative = inhibition was -4.03% [at 25.6 µM].

As to `C=C1[C@@H]2C[C@@]3([C@H]1O)[C@H]1C[C@@H]4[C@@]5(C)CC[C@H](O)[C@]4([C@H]1N(CC)C5)[C@H]3C[C@H]2O`, the AC50 result is “inactive”.

Take `C/C=C1\C[C@H](C)[C@@](O)(CO)C(=O)OCC2=CCN3CC[C@@H](OC1=O)[C@@H]23`: the AC50 result is “inactive”.

On to `NCCCC[C@H](N[C@@H](CCc1ccccc1)C(=O)O)C(=O)N1CCC[C@H]1C(=O)O`, for which the AC50 result is “inactive”.

For `c1ccc(CN2CCC3(CCNCC3)CC2)cc1`, the AC50 entry was “inactive”.

As for `COC(=O)c1cc2c(cn1)[nH]c1ccccc12`, the AC50 entry was “inactive”.

Turning to `N#C/C(=C\c1ccc(O)c(O)c1)C(N)=S`, the AC50 result is “inactive”.

For the compound `C[C@H](N)Cc1c[nH]c2ccc(OCc3cccs3)cc12`, the AC50 was 0.794 µM (active).

As for `COc1ccc2c(c1O)-c1c(OC)c(OC)cc3c1[C@H](C2)N(C)CC3`, the activity, negative = inhibition is -10.8% [at 25.6 µM].

Regarding `NCC[C@H](O)C(=O)N[C@H]1C[C@@H](N)[C@@H](O[C@H]2O[C@@H](CN)[C@@H](O)[C@@H](O)[C@@H]2N)[C@@H](O[C@H]2O[C@@H](CO)[C@@H](O)[C@@H]2O)[C@@H]1O`, the AC50 result was “inactive”.

As to `O=c1cc(-c2ccc(O)c(O)c2)oc2cc(O)cc(O)c12`, the AC50 result was “inactive”.

Regarding `CN(C)C=C1C(=O)N(C2CCCCC2)C(=O)N(C2CCCCC2)C1=O`, the AC50 result was “inactive”.

Consider `CC[C@@H](CO)NC(=O)[C@H]1C=C2c3cccc4c3c(cn4C)C[C@H]2N(C)C1`, for which the half-maximal activity concentration (AC50) is 12.6 µM (active).

With `Cc1ccc(N(C)C(=O)Oc2cccc3ccc(C)nc23)cc1`, the AC50 result was “inactive”.

In the case of `CCN1C[C@@]2(COC)CC[C@H](OC)[C@]34[C@@H]1[C@]1(OCO[C@@]15C[C@@H](OC)C1C[C@H]3[C@H]5[C@@H]1OC)[C@H](O)[C@@H]24`, the AC50 result is “inactive”.

Source of the values: PubChem BioAssay AID1851 (National Center for Advancing Translational Sciences (NCATS), 2009).
